Test in all cases: NCI-60 one-dose screen, 48 h (100 = growth as untreated, 0 = no growth, -100 = all killed)
Settings in all cases: 10 µM unless noted

Assay [1] has as its system SR leukemia.
Assay [2] relates to RPMI-8226 leukemia.
The test system of assay [3] is OVCAR-8 ovarian.
In assay [4] the test system is OVCAR-5 ovarian.
The subject of assay [5] is OVCAR-4 ovarian.
The test system of assay [6] is SK-OV-3 ovarian.
Assay [7] deals with IGROV1 ovarian.
Assay [8] concerns OVCAR-3 ovarian.
In assay [9] the test system is HS 578T breast.
Assay [10] relates to NCI/ADR-RES ovarian.
The subject of assay [11] is T-47D breast.
The subject of assay [12] is BT-549 breast.
Assay [13] has as its system MDA-MB-435 melanoma.
Assay [14] concerns SW-620 colon.
In assay [15] the test system is MCF7 breast.
Assay [16] relates to HCT-116 colon.
Assay [17] deals with HCC-2998 colon.
For assay [18], the system named is KM12 colon.

Each structure is given as a SMILES string. About 83,000 compounds went through this panel and 20% of them were active in at least one assay; those are over-represented in the sample as a whole.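 Method: cells in 96-well plates; compound added at one concentration; 48 h incubation; percent growth measured; values under 10 scored active.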 Unmarked numbers belong to inactive results. Activity calls are given as the source filed them.

Consider `COC(=O)/C=C1\S/C(=N\NC(=O)c2cc3ccc2/C=C\c2ccc(cc2)/C=C\3)N(Cc2ccccc2)C1=O`, for which the growth in [1] was -14.7% (active); in assay [2], -47% (active); in assay [3] it was 71.6%; in assay [4], 65.3%; in assay [5], 44.6%; in assay [6] it was 133%. Further, the growth in assay [7] is 42.3%; in assay [8], 20.3%; in assay [9], 87.4%; in assay [10], 70.4%; in assay [11], -6.25% (active); in assay [12], 10.3%. The growth is 91.6% in [13]; 18.2% in [14]; 32.7% in assay [15]; 49.5% in assay [16]; 79.5% in [17]; 65.1% in assay [18].
As for `COc1ccc2[nH]c(=O)c(CN3CCN(c4nccc(-c5ccc(Cl)cc5)n4)CC3)cc2c1`, the growth in assay [1] was 70.3%; in assay [2], 73.6%; in assay [3], 66%; in assay [4], 98.5%; in [5] it was 71.4%; in [6], 94.9%. Further, the growth was 106% in assay [7]; 100% in assay [8]; 72.9% in assay [9]; 82.4% in [10]; 73.6% in [11]; 91.2% in assay [12]. Also, the growth is 97.9% in assay [13]; 89.5% in [14]; 83.5% in assay [15]; 86.4% in assay [16]; 105% in [17]; 90.6% in assay [18].
As to `COc1cccc(-c2nc3occn3c2-c2ccnc(NCCNS(=O)(=O)c3ccc(C(F)(F)F)cc3)n2)c1`, the growth in assay [1] is 96.6%; in assay [2] it was 69.2%; in assay [3] it was 90.8%; in assay [4] it was 116%; in assay [5], 83.7%; in [6] it was 103%. The growth in assay [7] is 80.6%; in [8] it was 96.7%; in [9], -23.5% (active); in [10] it was 99.4%; in assay [11] it was 41.1%; in assay [12], 96.5%. The growth is 70.4% in assay [13]; 113% in [14]; 80.9% in assay [15]; 92.9% in [16]; 133% in assay [17]; 98.9% in assay [18].
On to `CN1C(=O)NC(c2ccc3c(c2)OCO3)C=C1c1ccccc1` (configuration not stated), for which the growth in assay [1] was 23.3%; in [2], 65.5%; in [3] it was 93.6%; in [4] it was 93.9%; in assay [5], 97.5%; in assay [6], 94.1%. In addition, the growth was 78.7% in assay [7]; 91.1% in assay [8]; 101% in [9]; 98.8% in assay [10]; 78.6% in assay [11]; 90% in assay [12]. The growth in [13] is 97.5%; in assay [14], 78.3%; in assay [15], 49.9%; in assay [16] it was 78%; in [17], 110%; in assay [18], 88.2%.
For `OC(c1ccc(F)c(C(F)(F)F)c1)c1cnccc1NC1CCCCC1` (configuration not stated), the growth in assay [1] is 16.6%; in assay [2], 16.9%; in [3], 81.8%; in assay [4], 85.3%; in assay [5], 64.8%; in [6], 103%. The growth in [7] was 70%; in assay [8], 72.3%; in assay [9], 77.3%; in assay [10], 74.7%; in [11] it was 41.5%; in [12] it was 90.5%. The growth in assay [13] is 78.5%; in [14], 58.3%; in assay [15], 58.4%; in assay [16], 36.4%; in assay [17], -51% (active); in assay [18] it was 70.6%.
Take `CCCCCC(=O)Oc1ccc(/C(=C(\C)c2ccccc2)c2ccc(OCCN3CCCCC3)cc2)cc1`: the growth is 30.5% in assay [1]; 64.8% in assay [2]; 89.2% in [3]; 88.3% in assay [4]; 82.9% in [5]; 80.7% in assay [6]. Also, the growth in [7] is 90.4%; in [8] it was 90.5%; in [9], 75.6%; in assay [10], 76.3%; in [11], 37.3%; in [12], 78.4%. Further, the growth in assay [13] is 85.9%; in assay [14] it was 87.9%; in assay [15], 27.7%; in assay [16], 56.6%; in assay [17] it was 79.1%; in [18] it was 71.6%.
As for `C/C(=N\NC(=O)CSc1nc2ccccc2c(=O)n1Cc1ccc(S(N)(=O)=O)cc1)c1ccc(F)cc1`, the growth in assay [1] is 100%; in assay [2], 112%; in assay [3] it was 101%; in [4], 96.4%; in [5] it was 99.8%; in assay [6], 111%. The growth was 106% in assay [7]; 115% in assay [8]; 102% in assay [9]; 104% in assay [10]; 96.7% in assay [11]; 112% in assay [12]. Moreover, the growth is 104% in assay [13]; 104% in [14]; 96.1% in [15]; 102% in [16]; 112% in assay [17]; 105% in assay [18].
Regarding `CCN(CC)CCCC(C)Nc1cc(O)cc2cccnc12` (configuration not stated), the growth in [1] is 132%; in assay [2], 97.3%; in assay [3], 101%; in assay [4], 105%; in [5], 84.2%; in [6] it was 119%. Further, the growth in [7] was 154%; in assay [8] it was 90.2%; in assay [9], 73.9%; in assay [10], 102%; in [11], 110%; in assay [12], 105%. Further, the growth is 106% in assay [13]; 97.2% in assay [14]; 95% in assay [15]; 87.6% in assay [16]; 96.4% in assay [17]; 105% in [18].
Turning to `COc1cc2oc(-c3cccc(C(=O)Nc4ccccc4)c3)cc(=O)c2c(O)c1OC`, the growth in [1] is 95.7%; in assay [2] it was 83.5%; in assay [3], 15.4%; in [4] it was 94.4%; in [5] it was -20.2% (active); in [6] it was 15%. The growth in assay [7] was 85.4%; in assay [8], 70.1%; in assay [9], 11.1%; in assay [10], 79.1%; in [11], 55.8%; in assay [12] it was 60.1%. Further, the growth in assay [13] was 58.3%; in assay [14] it was 94.3%; in assay [15], 78.1%; in assay [16], 46.3%; in assay [17], 89.7%; in assay [18], 57.8%.

Values taken from PubChem BioAssay (NCI).
